The text below walks through data of PubChem BioAssay.

One experiment addresses Albumin (Bos taurus) (UniProt P02769). As to the kind of experiment: compounds binding labelled BSA control protein – biochemical, small-molecule microarray, Alexa647 label, 635/667 nm fluorescence, artefact control for SMM control protein annotation, profiling panel (AID 1118).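 Further: score merges 667 nm emission intensity and signal-to-noise per printed compound spot.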 Particulars: BSA-A647 binding, fluorescence 635 nm, higher = more signal.
Experiment [1] can be described thus: probe aXIP binding to arrayed compounds – biochemical, NeuroSMM set, 635/667 nm fluorescence, primary screen (AID 1119).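 Further: probe is the protein aXip251-270 applied at 1 µg/mL to compound-printed slides; binding of probe to printed compounds measured as 667 nm fluorescence plus signal to noise.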 Particulars: small-molecule microarray, higher = more signal, called active from +8 up or from −8 down.
Experiment [2] in a line: probe aNOTCH3 binding on compound microarray – biochemical, small-molecule microarray, 635/667 nm fluorescence, primary screen (AID 1120).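 Further: probe is a biotin-tagged antibody raised against NOTCH3 rather than NOTCH3 protein; score merges spot fluorescence near 667 nm with spot signal to noise.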 Particulars: higher = more signal.
Experiment [3] in a line: probe aNOTCH2 binding on compound microarray – biochemical, small-molecule microarray, 635/667 nm fluorescence, primary screen (AID 1121).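 Further: score merges feature fluorescence read at 667 nm with its signal to noise.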 Conditions: higher = more signal.
The target in experiment [4] is Carbonic anhydrase 2 (Homo sapiens) (UniProt P00918). As to the kind of experiment: compounds binding carbonic anhydrase 2 – biochemical, small-molecule microarray, Alexa647-labelled CAII, profiling panel (AID 1122). Particulars: CAII-A647 binding fluorescence, higher = more signal.
Experiment [5] in a line: COS7 lysate on small-molecule microarray, probe aHis, 635 nm (AID 1123).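 Further: z-score combines 667nm fluorescence intensity with signal-to-noise per printed compound spot.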 Conditions: COS7 cell lysate, fluorescence, higher = more signal.
Experiment [6] can be described thus: probe aLAP1 signal on lysate-treated microarray – cell lysate, small-molecule microarray, COS7 lysate, primary screen (AID 1124).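 Further: lysate comes from COS7 cells expressing LAP1 and is applied at 0.3 µg/mL; score merges spot fluorescence near 667 nm with signal-to-noise over triplicate slides.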 Particulars: probe aLAP1, fluorescence, higher = more signal.
Another experiment deals with Sam68 (KHDRBS1). The experiment in a line: compounds binding KHDRBS1 protein – biochemical, small-molecule microarray, 635 nm fluorescence, primary screen (AID 1125).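 Further: score merges 667 nm channel intensity with signal to noise over triplicate slides.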 Conditions: higher = more signal.
For experiment [7], the system named is Chordin-like protein 2 (CHRDL2). The experiment in a line: compounds binding chordin-like 2 – biochemical, small-molecule microarray, 635 nm fluorescence, primary screen (AID 1126).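 Further: printed compound slides probed with Chrdl2 protein at 4 µg/mL for 1 h at 4 C; score merges 667 nm emission intensity with signal to noise over three replicate slides.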 Conditions: fluorescence 635 nm, higher = more signal.
In experiment [8] the target is Concanavalin-A (Canavalia ensiformis) (UniProt P02866). The experiment in a line: compounds binding concanavalin A lectin – biochemical, small-molecule microarray, Alexa647 label, 635 nm, artefact control for SMM control protein annotation, primary screen (AID 1127).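 Further: z combines 667 nm emission intensity with signal-to-noise across three replicate slides.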 Conditions: ConA-A647 binding fluorescence, higher = more signal.
Experiment [9] is described as follows: compounds binding Alexa647 anti-His antibody – biochemical, small-molecule microarray, 635 nm fluorescence, artefact control for SMM control protein annotation, primary screen (AID 1128).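 Further: score merges feature fluorescence with signal-to-noise for each printed compound spot.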 Conditions: higher = more signal.
For experiment [10], the system named is Human papillomavirus type 1a E7 protein (residues 1-88). As to the kind of experiment: HPV1a E7 small-molecule binders, primary screen, biochemical, small-molecule microarray, residues 1-88, 635 nm (AID 1129). Particulars: small-molecule microarray binding, fluorescence 635 nm; higher = more signal.
For experiment [11], the target named is Focal adhesion kinase 1 (Homo sapiens) (UniProt Q05397). As to the kind of experiment: PTK2 protein binding on printed compound slides – biochemical, small-molecule microarray, 635/667 nm fluorescence, BSA, DTT, primary screen (AID 1130).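 Further: composite of spot emission at 667 nm and signal to noise over triplicate slides.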 Particulars: 635 nm fluorescence, higher = more signal.
The test system of experiment [12] is Fibrinogen (Alexa647-labelled). As to the kind of experiment: Alexa647-fibrinogen binding to printed small molecules – biochemical, small-molecule microarray, 635/667 nm fluorescence, artefact control for SMM control-protein annotation, profiling panel (AID 1131).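 Further: z-score merges 667 nm fluorescence with per-spot signal-to-noise over triplicate slides.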 Conditions: fibrinogen-A647 binding fluorescence, higher = more signal.
Experiment [13] addresses Follistatin (Homo sapiens) (UniProt P19883). As to the kind of experiment: FST protein binding to printed compounds – biochemical, small-molecule microarray, 635/667 nm fluorescence, primary screen (AID 1132). Conditions: 635 nm fluorescence, higher = more signal.
The target of experiment [14] is Fibroblast growth factor 2 (Homo sapiens) (UniProt P09038). The experiment in a line: basic fibroblast growth factor binding to printed compounds – biochemical, small-molecule microarray, 635/667 nm fluorescence, primary screen (AID 1133). Particulars: FGF2, fluorescence 635/667, higher = more signal.
The nature of experiment [15]: JC-1 mitochondrial potential readout, lung cancer cells – cell-based, A549, JC-1 fluorescence, basal, 24 h, 100 nL, profiling panel (AID 1138).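 Further: A549 lung adenocarcinoma cells under basal conditions with no added stimulus; test concentration not given here.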 Conditions: higher = more signal.
The subject of another experiment is Lefty1. As to the kind of experiment: Lefty1 protein binding to printed compounds – biochemical, small-molecule microarray, 635/667 nm fluorescence, primary screen (AID 1139). Conditions: fluorescence 635/667, higher = more signal.
Experiment [16] has as its system wheat germ agglutinin (Triticum aestivum), Alexa647-labelled. The experiment in a line: Alexa647-WGA lectin binding to printed small molecules – biochemical, small-molecule microarray, 635/667 nm fluorescence, artefact control for SMM control-protein annotation, profiling panel (AID 1140).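 Further: score merges 667 nm feature emission with signal to noise over triplicate slides.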 Conditions: WGA-A647 binding, 635 nm fluorescence, higher = more signal.
For experiment [17], the target named is Luciferin 4-monooxygenase (Photinus pyralis) (UniProt P08659). The experiment in a line: inhibition of purified Photinus pyralis luciferase – biochemical, luminescence, purified enzyme, 2006 set, primary screen (AID 1141).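 Further: cell-free assay with purified firefly luciferase at 100 ng per well in PBS; test concentration not given here.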 Conditions: purified firefly luciferase, SteadyGlo luminescence, 30 min; higher = more signal, called active from +8 up or from −8 down.

Activity calls are given as the source filed them.

Focal adhesion kinase 1 (Homo sapiens), sequence (Q05397 whole entry, looked up): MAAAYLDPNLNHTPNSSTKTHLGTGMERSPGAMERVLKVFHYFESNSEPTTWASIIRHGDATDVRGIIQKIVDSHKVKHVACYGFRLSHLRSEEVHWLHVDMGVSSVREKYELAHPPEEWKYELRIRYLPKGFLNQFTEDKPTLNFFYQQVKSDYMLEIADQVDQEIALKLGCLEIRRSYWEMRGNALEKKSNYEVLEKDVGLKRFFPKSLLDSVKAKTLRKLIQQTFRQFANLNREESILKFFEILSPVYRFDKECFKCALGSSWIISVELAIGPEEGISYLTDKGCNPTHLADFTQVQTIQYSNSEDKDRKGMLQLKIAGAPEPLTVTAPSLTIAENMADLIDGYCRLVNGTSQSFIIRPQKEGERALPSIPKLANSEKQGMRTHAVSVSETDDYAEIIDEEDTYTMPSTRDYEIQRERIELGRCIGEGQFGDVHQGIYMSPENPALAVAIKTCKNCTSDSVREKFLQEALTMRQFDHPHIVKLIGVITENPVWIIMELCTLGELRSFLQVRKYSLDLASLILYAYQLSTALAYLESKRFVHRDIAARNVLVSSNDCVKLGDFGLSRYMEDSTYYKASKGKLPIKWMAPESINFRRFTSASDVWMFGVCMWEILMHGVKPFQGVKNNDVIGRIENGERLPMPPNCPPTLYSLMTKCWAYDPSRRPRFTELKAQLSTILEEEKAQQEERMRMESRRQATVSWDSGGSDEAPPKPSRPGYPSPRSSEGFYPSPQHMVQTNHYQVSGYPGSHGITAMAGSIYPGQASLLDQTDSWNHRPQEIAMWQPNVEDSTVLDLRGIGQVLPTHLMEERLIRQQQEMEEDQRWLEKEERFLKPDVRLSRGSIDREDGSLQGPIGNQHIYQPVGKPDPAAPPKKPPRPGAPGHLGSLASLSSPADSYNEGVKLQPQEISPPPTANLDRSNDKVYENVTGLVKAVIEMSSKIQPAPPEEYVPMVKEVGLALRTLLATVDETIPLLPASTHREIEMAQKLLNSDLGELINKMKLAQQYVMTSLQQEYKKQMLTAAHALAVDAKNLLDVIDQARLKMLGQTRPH
Luciferin 4-monooxygenase (Photinus pyralis), sequence (P08659 whole entry, looked up): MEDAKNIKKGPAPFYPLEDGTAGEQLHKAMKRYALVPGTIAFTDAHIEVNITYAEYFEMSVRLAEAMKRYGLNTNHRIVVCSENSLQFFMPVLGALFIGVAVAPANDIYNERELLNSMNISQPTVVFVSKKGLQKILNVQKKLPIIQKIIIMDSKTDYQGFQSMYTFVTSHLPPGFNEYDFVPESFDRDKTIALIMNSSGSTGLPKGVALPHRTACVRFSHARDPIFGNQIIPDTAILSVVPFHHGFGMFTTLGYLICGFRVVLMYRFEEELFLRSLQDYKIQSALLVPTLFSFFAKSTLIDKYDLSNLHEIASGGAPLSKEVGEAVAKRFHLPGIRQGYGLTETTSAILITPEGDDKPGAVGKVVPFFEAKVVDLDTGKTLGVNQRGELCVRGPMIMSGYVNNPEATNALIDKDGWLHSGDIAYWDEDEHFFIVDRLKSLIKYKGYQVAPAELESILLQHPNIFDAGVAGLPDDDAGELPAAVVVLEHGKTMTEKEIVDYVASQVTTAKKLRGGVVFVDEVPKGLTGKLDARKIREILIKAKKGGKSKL
Fibroblast growth factor 2 (Homo sapiens), sequence (P09038 whole entry, looked up): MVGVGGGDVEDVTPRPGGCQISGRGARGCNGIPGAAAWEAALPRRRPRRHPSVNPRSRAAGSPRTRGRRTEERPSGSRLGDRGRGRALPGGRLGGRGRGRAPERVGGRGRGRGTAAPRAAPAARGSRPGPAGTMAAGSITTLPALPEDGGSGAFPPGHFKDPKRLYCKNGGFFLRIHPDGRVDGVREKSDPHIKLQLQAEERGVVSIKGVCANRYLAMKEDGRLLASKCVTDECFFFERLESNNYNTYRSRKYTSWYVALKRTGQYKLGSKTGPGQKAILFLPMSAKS
Follistatin (Homo sapiens), sequence (P19883 whole entry, looked up): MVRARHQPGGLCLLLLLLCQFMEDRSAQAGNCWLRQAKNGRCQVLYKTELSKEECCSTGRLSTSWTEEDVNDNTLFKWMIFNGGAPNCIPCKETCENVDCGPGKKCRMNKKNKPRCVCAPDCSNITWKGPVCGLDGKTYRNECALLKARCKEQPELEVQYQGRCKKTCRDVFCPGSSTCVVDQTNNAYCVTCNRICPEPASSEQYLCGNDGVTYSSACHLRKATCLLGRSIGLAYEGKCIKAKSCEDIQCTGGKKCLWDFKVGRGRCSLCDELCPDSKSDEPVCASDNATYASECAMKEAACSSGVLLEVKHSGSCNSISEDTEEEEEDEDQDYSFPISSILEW
Concanavalin-A (Canavalia ensiformis), sequence (P02866 whole entry, looked up): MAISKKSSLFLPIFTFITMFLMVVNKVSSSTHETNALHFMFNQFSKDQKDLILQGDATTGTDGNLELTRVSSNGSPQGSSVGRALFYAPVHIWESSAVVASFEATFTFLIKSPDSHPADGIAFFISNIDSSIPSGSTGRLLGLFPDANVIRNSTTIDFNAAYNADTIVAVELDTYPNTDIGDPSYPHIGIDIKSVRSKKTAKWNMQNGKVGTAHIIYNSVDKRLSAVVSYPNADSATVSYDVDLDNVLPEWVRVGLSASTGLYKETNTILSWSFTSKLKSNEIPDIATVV
Albumin (Bos taurus), sequence (P02769 whole entry, looked up): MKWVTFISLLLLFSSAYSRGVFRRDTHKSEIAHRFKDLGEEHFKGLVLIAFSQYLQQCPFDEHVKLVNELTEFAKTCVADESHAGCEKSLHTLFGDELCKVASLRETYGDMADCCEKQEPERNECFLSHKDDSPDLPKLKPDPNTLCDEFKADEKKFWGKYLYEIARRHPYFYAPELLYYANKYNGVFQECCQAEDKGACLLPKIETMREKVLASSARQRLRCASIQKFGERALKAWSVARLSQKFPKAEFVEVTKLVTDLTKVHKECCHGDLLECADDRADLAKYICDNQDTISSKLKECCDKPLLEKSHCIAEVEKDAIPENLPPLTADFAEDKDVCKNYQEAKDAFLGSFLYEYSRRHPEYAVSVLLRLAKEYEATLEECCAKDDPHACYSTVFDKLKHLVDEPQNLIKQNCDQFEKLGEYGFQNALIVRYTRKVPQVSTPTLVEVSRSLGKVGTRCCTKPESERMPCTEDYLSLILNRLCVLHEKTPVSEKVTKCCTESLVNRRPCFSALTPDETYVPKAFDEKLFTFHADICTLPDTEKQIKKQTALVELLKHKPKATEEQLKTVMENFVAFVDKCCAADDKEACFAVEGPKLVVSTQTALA

Regarding `CCOC(=O)C1=CC[C@@H](c2ccc(OC)cc2)N(S(=O)(=O)c2ccc(C)cc2)[C@H]1CC`, the composite z-score turned out to be 0.894 with Albumin (Bos taurus); 0.164 in experiment [2]; 0.0684 in experiment [3]; 0.579 in [4]; 1.85 in experiment [5]; 0.133 in experiment [6]. Also, the composite z-score was 1.33 in the experiment with Sam68 (KHDRBS1); -0.483 in experiment [7]; 1.07 in experiment [8]; 1.17 in [9]; 1.22 in [10]; 0.493 in experiment [11]. Besides, the composite z-score in [12] was 0.993; in experiment [13], 0.995; in experiment [14], 0.873; in the experiment on Lefty1, 0.689; in experiment [16], 0.902. Also, the composite Z-score in experiment [1] is -0.0608 (inactive). Moreover, the z-score in experiment [15] is 2.69; in [17], 1.24 (inactive).

For the compound `CCCC=C(CCC)[C@@H](NC(=O)OCC(C)C)c1ccc(C(=O)OC)cc1`, the composite z-score in the experiment with Albumin (Bos taurus) is -0.0782; in [2], -0.0328; in [3] it was -0.15; in experiment [4], 0.133; in experiment [5] it was 0.141; in [6], 0.35. Further, the composite z-score amounted to 0.687 in the experiment with Sam68 (KHDRBS1); 0.436 in [7]; 0.256 in [8]; 0.403 in experiment [9]; 0.717 in [10]; 1.16 in experiment [11]. Moreover, the composite z-score in experiment [12] is 0.441; in [13], -0.133; in experiment [14], 0.462; in the experiment on Lefty1, 0.704; in [16], 0.0477. Moreover, the composite Z-score in [1] was -0.773 (inactive). In addition, the z-score in experiment [15] was 0.744; in [17] it was 2.34 (inactive).

As to `O=C(NCC(O)CO)C1N=C(c2ccc(OCCCO)cc2)N(c2ccccc2)O1` (stereo not given), the composite z-score with Albumin (Bos taurus) is -0.138; in [2], -0.0996; in experiment [3] it was 0.162; in experiment [4], 0.821; in experiment [5], 0.0043; in experiment [6] it was 1.04. Also, the composite z-score in the experiment with Sam68 (KHDRBS1) is 1; in experiment [7] it was 0.157; in [8] it was 0.53; in experiment [9], 0.703; in [10], 0.697; in experiment [11] it was -0.102. Moreover, the composite z-score in [12] is 0.0565; in experiment [13], 1.38; in experiment [14] it was 1.32; in the experiment with Lefty1, 0.876; in experiment [16] it was 0.471. Also, the composite Z-score in experiment [1] is -0.226 (inactive). Also, the z-score in [15] is 0.42; in [17], -10.9 (active).

With `O=C1NC(=O)C2C1C=CC(C(O)c1ccc([N+](=O)[O-])cc1)N2Nc1ccccn1` (stereo not given), the composite z-score with Albumin (Bos taurus) was -0.494; in [2], -0.173; in [3], -0.0843; in [4], 0.265; in experiment [5], 0.555; in experiment [6], 0.0223. Besides, the composite z-score in the experiment with Sam68 (KHDRBS1) is -0.413; in [7], 0.472; in experiment [8], -0.257; in experiment [9] it was 0.753; in [10], 0.175; in [11] it was -0.329. Further, the composite z-score was 0.0114 in experiment [12]; -0.12 in [13]; -0.163 in [14]; -0.262 with Lefty1; -0.0047 in experiment [16]. The composite Z-score in experiment [1] was -0.267 (inactive). Besides, the z-score in experiment [15] is -0.0893; in experiment [17] it was -1.48 (inactive).

As for `COC(=O)[C@H](Cc1ccccc1)N1CC2=CCCC=C[C@@H]2[C@H]1[C@H](O)Cc1ccccc1`, the composite z-score was 0.0618 in the experiment with Albumin (Bos taurus); 0.17 in experiment [2]; -0.118 in experiment [3]; 0.708 in [4]; 0.25 in experiment [5]; 0.368 in experiment [6]. For the same compound, the composite z-score is 0.374 in the experiment on Sam68 (KHDRBS1); 0.204 in experiment [7]; 0.854 in experiment [8]; -0.305 in experiment [9]; 0.431 in [10]; -0.384 in experiment [11]. The composite z-score in experiment [12] was 0.515; in [13], 0.87; in experiment [14], 0.122; with Lefty1, 0.273; in experiment [16], 0.261. The composite Z-score in experiment [1] is 0.495 (inactive). Also, the results for the z-score in experiment [15] and in [17] were 0.18 and -0.62 (inactive), respectively.
